# Reference: PubChem BioAssay (EPA / NIEHS)
# Inconclusive results are not listed. The source holds several records for some structures; these can differ, active in one and inactive in another. Active and inactive are the calls of the source. Rule for the calls, unless noted: active = hit-call score of the fitted dose curve at least 0.9, where 1 is the maximum; inactive = score below 0.9.
# How the values were obtained:
# [1] = CCTE_Mundy_HCI_Cortical_Synap_Neur_Matur_CellBodySpotCount: CCTE's Synaptogenesis and Neurite Maturation Assay in rat cortical cells for Cell Body Spot Count, Mundy Lab (AID 2284223)
# Outline: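 Read-out: cell body-associated synaptophysin puncta per neuron, imaged after MAP2, synaptophysin and Hoechst staining. Rat cortical cells, AraC DIV 5, chemical dosing DIV 7, fixation DIV 12. Activity fitted in positive direction relative to DMSO baseline.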
# [2] = CCTE_Mundy_HCI_hNP1_Pro_ResponderAvgInten: CCTE's Proliferation Assay in human neuroprogenitor cells, Mundy Lab (AID 2284224; active = hit-call score of the fitted dose curve at least 0.9, where 1 is the maximum)
# Description: CCTE_Mundy_HCI_hNP1_Pro is a multiplexed, cell-based-readout assay that uses neural stem cells derived from a neuroepithelial cell lineage of WA09 embryonic cells with measurements taken at 26.25 hours after chemical dosing in a microplate: 96-well plate.CCTE_Mundy_HCI_hNP1_Pro_ResponderAvgInten is one of three components of the CCTE_Mundy_HCI_hNP1_Pro assay. It measures proliferation related to percentage of BrdU positive cells using High Content Imaging of fluorescently labelled markers.Data from the assay component CCTE_Mundy_HCI_hNP1_Pro_ResponderAvgInten was analyzed at the endpoint CCTE_Mundy_HCI_hNP1_Pro_ResponderAvgInten in the positive analysis fitting direction relative to DMSO as the negative control and baseline of activity. Using a type of growth reporter, loss -of-signal activity can be used to understand viability effects.
# Human neural progenitor cells (hNP1) were obtained as cryopreserved cells from ArunA Biomedical, Athens Georgia. Cells are plated on pre-coated poly-L-ornithine/laminin clear bottom and opaque 96 well plates (day 0). Plates are placed in a 37 °C, 5% CO2 incubator for 40 to 44 hours at which time plates are removed from the incubator and 10 uL of a freshly made chemical solution is added to each well. Twenty hours after the addition of the chemicals, the clear plates are removed from the incubator and 11 uL of a BrdU solution is added to each well. […]
# [3] = BSK_BT_PBMCCytotoxicity: PBMC Cytotoxicity Assessment in the BioMAP Diversity Plus: BT Assay (AID 2284225); settings: primary human B cells with PBMC;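 note: PBMC viability measured by Alamar Blue dye reduction fluorescence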
# Outline: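 75,000 cells/well; cpd 1 h → SEB + TSST-1 (20 ng/mL final each) → 90 h → Alamar Blue 6 h → fluor. 546/580 nm. DMSO = neg. control/baseline.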
# [4] = read-out: Secreted IgG (sIgG), gene 3500; test: BSK_BT_sIgG: BioMAP Diversity Plus: BT Assay for Secreted IgG (sIgG) Biomarker Activity (AID 2284226); settings: primary human B cells with PBMC
# Outline: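 Secreted IgG from a human primary B cell–PBMC co-culture was measured by ELISA 24 hours after dosing, with DMSO defining baseline activity.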
# [5] = BSK_BT_Bcell_Proliferation: Viability Assessment in the BioMAP Diversity Plus: BT Assay for B cell Proliferation (AID 2284227); settings: primary human B cells with PBMC
# Outline: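 SRB-based protein staining (0.1% SRB after 10% TCA fixation, 560 nm) quantifies proliferation in human B cells co-cultured with PBMC, 72 h post-dosing, with signal gain scored relative to DMSO negative control.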
# [6] = read-out: Interleukin 17A (IL17A), IL17A (gene 3605); test: BSK_BT_xIL17A: BioMAP Diversity Plus: BT Assay for Interleukin 17A (IL17A) Biomarker Activity (AID 2284229); settings: primary human B cells with PBMC
# Outline: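 Luminex xMAP readout of secreted IL-17A; human B cell + PBMC co-culture; 24 h post-dose; positive-direction fit vs DMSO negative control.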
# [7] = read-out: Tumor necrosis factor (Homo sapiens) (UniProt P01375); test: BSK_BT_xTNFa: BioMAP Diversity Plus: BT Assay for Tumor necrosis factor alpha (TNF-alpha) Biomarker Activity (AID 2284230); settings: primary human B cells with PBMC
# Outline: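 Compounds were added to a B cell plus PBMC co-culture, and after 24 h secreted TNF-alpha was quantified with Luminex xMAP technology, with responses fitted upward from the DMSO control.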
# [8] = read-out: Vascular cell adhesion molecule 1 (VCAM1), VCAM1 (gene 7412); test: BSK_MyoF_VCAM1: BioMAP Diversity Plus: MyoF Assay for Vascular cell adhesion molecule 1 (VCAM1) Biomarker Activity (AID 2284231); settings: primary human lung fibroblasts
# Outline: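 MyoF system, lung fibroblasts; 24 h post-dose; VCAM-1 by ELISA; gain-of-signal fit vs DMSO baseline.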
# [9] = UKN4_HCS_LUHMES_cell_viability: Viability Assessment in the University of Konstanz (UKN) Leist Lab Neurite Outgrowth Assay in human LUHMES cells (UKN4) (AID 2284232)
# Outline: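 Human dopaminergic-model LUHMES neurons were exposed to chemicals for 24 h after a 2-day differentiation. Viability was scored by imaging Hoechst H-33342 staining, with activity fitted in both directions relative to DMSO controls.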
# [10] = UKN2_HCS_IMR90_cell_viability: Viability Assessment in the University of Konstanz (UKN) Leist Lab Neural Crest Cell Migration Assay in human induced IMR90 Pluripotent Stem Cells (UKN2) (AID 2284233);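 note: viability of neural crest cells differentiated from IMR90 iPSC measured by calcein-AM fluorescence imaging; cells exposed to compound for 24 h after a 24 h migration phase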
# Outline: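 Human IMR90-derived neural crest cells were allowed to migrate for 24 h into a cell-free zone, then exposed to test chemicals for 24 h. Calcein-AM and Hoechst staining with high-content imaging gave viability, analysed against DMSO baseline.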
# Sequence of Tumor necrosis factor (Homo sapiens) (P01375 whole entry, looked up): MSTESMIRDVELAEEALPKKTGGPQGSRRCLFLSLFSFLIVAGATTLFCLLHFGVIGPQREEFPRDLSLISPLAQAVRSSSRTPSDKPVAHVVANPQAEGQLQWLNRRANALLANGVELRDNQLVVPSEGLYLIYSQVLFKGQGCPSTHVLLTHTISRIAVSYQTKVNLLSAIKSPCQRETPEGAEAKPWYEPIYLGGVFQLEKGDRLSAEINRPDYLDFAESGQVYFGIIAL
smiles,measurement,setting,value
N[C@H]1C(O)O[C@H](CO)[C@H](O)[C@@H]1O (stereo not given in full),outcome,[1],inactive
same,outcome,[2],inactive
COc1ccc2nc(N)sc2c1,outcome,[3],inactive
same,outcome,[4],inactive
same,outcome,[5],inactive
same,outcome,[6],inactive
same,outcome,[7],inactive
same,outcome,[8],inactive
C=CC=CC=CCCCCC,outcome,[3],inactive
same,AC50,[4],7.13 µM (active)
same,outcome,[5],inactive
same,outcome,[6],inactive
same,outcome,[7],inactive
same,outcome,[8],inactive
Nc1ncn([C@@H]2O[C@H](CO)[C@@H](O)[C@H]2O)c(=O)n1,outcome,[1],inactive
same,AC50,[2],8.32 µM (active)
same,AC50,[9],16.5 µM (active)
same,AC50,[10],6.91 µM (active)
same,outcome,[10],inactive
CCCCCCCCc1ccc(Nc2ccc(CCCCCCCC)cc2)cc1,outcome,[3],inactive
same,outcome,[4],inactive
same,outcome,[5],inactive
same,outcome,[6],inactive
same,outcome,[7],inactive
same,outcome,[8],inactive
CCCCC(CC)COC(=O)c1ccccc1O (stereo not given),outcome,[3],inactive
same,AC50,[4],7.14 µM (active)
same,outcome,[5],inactive
same,outcome,[6],inactive
same,outcome,[7],inactive
same,outcome,[8],inactive
CC1(C)S[C@@H]2[C@H](NC(=O)COc3ccccc3)C(=O)N2[C@H]1C(=O)O,outcome,[1],inactive
O=C(Cl)c1cc(C(=O)Cl)cc(C(=O)Cl)c1,AC50,[3],28 µM (active)
same,AC50,[4],14.6 µM (active)
same,AC50,[5],29.3 µM (active)
same,AC50,[6],15.4 µM (active)
same,AC50,[7],31.9 µM (active)
same,AC50,[8],35.3 µM (active)
C#CC1(O)CC[C@H]2[C@@H]3CCC4=CCCC[C@@H]4[C@H]3CC[C@@]21C (stereo not given in full),AC50,[3],34.3 µM (active)
same,AC50,[4],10.7 µM (active)
same,AC50,[5],30.1 µM (active)
same,AC50,[6],14.5 µM (active)
same,AC50,[7],34.2 µM (active)
same,AC50,[8],33.1 µM (active)
c1ccc(-c2ccccn2)nc1,outcome,[3],inactive
same,AC50,[4],20 µM (active)
same,outcome,[5],inactive
same,outcome,[6],inactive
same,outcome,[7],inactive
same,outcome,[8],inactive
O=Nc1ccc(O)cc1,outcome,[3],inactive
same,outcome,[4],inactive
same,outcome,[5],inactive
same,outcome,[6],inactive
same,outcome,[7],inactive
same,outcome,[8],inactive
COCc1c(C(C)C)nc(C(C)C)c(/C=C/[C@@H](O)C[C@@H](O)CC(=O)O)c1-c1ccc(F)cc1,outcome,[3],inactive
same,AC50,[4],0.0231 µM (active)
same,AC50,[5],0.24 µM (active)
same,AC50,[6],0.312 µM (active)
same,AC50,[7],0.512 µM (active)
same,AC50,[8],0.0229 µM (active)
CCCCC/C=C\C/C=C\CCCCCCCC(=O)OC,AC50,[3],24.3 µM (active)
same,AC50,[4],20 µM (active)
same,AC50,[5],26.3 µM (active)
same,AC50,[6],23.8 µM (active)
same,AC50,[7],30 µM (active)
same,outcome,[8],inactive
C=CC(=O)OCC(Br)CBr (stereo not given),AC50,[3],20.5 µM (active)
same,AC50,[4],7.95 µM (active)
same,AC50,[5],20 µM (active)
same,AC50,[6],7.7 µM (active)
same,AC50,[7],28.1 µM (active)
same,AC50,[8],20 µM (active)
CCCCNc1ccc(NCCCC)c2c1C(=O)c1ccccc1C2=O,outcome,[3],inactive
same,outcome,[4],inactive
same,outcome,[5],inactive
same,outcome,[6],inactive
same,outcome,[7],inactive
same,outcome,[8],inactive
CCO[Si](CCCN=C=O)(OCC)OCC,outcome,[3],inactive
same,outcome,[4],inactive
same,outcome,[5],inactive
same,outcome,[6],inactive
same,outcome,[7],inactive
same,outcome,[8],inactive
C=CCOCC(O)CCl (stereo not given),outcome,[3],inactive
same,AC50,[4],20 µM (active)
same,outcome,[5],inactive
same,outcome,[6],inactive
same,outcome,[7],inactive
same,outcome,[8],inactive
N#[N+]c1ccc2c(S(=O)(=O)[O-])cccc2c1O,outcome,[3],inactive
same,outcome,[4],inactive
same,outcome,[5],inactive
same,outcome,[6],inactive
same,outcome,[7],inactive
same,outcome,[8],inactive
C=CCOc1c(Br)cc(Br)cc1Br,outcome,[3],inactive
same,outcome,[4],inactive
same,outcome,[5],inactive
same,outcome,[6],inactive
same,outcome,[7],inactive
same,AC50,[8],23.7 µM (active)
c1ccc2c(c1)ccc1cc3c(ccc4ccccc43)cc12,outcome,[3],inactive
same,outcome,[4],inactive
same,outcome,[5],inactive
same,outcome,[6],inactive
same,outcome,[7],inactive
same,outcome,[8],inactive
O=C(Nc1ccccc1SSc1ccccc1NC(=O)c1ccccc1)c1ccccc1,AC50,[3],6.24 µM (active)
same,AC50,[4],4.59 µM (active)
same,AC50,[5],5.95 µM (active)
same,AC50,[6],5.93 µM (active)
same,AC50,[7],11.7 µM (active)
same,outcome,[8],inactive
O=c1c2ccccc2oc2ccccc12,outcome,[3],inactive
same,AC50,[4],11.7 µM (active)
same,outcome,[5],inactive
same,outcome,[6],inactive
same,outcome,[7],inactive
same,outcome,[8],inactive
CC1OC1C1CCC2(C)OC2C1 (stereo not given),outcome,[3],inactive
same,outcome,[4],inactive
same,outcome,[5],inactive
same,outcome,[6],inactive
same,outcome,[7],inactive
same,outcome,[8],inactive
CC(C)C(=O)C(C)C,outcome,[3],inactive
same,outcome,[4],inactive
same,outcome,[5],inactive
same,outcome,[6],inactive
same,outcome,[7],inactive
same,outcome,[8],inactive
CCOc1nc(F)cc2nc(S(=O)(=O)Nc3c(Cl)cccc3C(=O)OC)nn12,outcome,[3],inactive
same,outcome,[4],inactive
same,outcome,[5],inactive
same,outcome,[6],inactive
same,outcome,[7],inactive
same,outcome,[8],inactive
CC(C)(c1cc(Br)c(OCCO)c(Br)c1)c1cc(Br)c(OCCO)c(Br)c1,outcome,[3],inactive
same,AC50,[4],8.71 µM (active)
same,AC50,[5],21.2 µM (active)
same,AC50,[6],20.8 µM (active)
same,AC50,[7],30.2 µM (active)
same,AC50,[8],7.89 µM (active)
C/C=C\C/C=C/CCCCCCCCOC(C)=O,AC50,[3],20 µM (active)
same,AC50,[4],17 µM (active)
same,AC50,[5],28 µM (active)
same,AC50,[6],15.1 µM (active)
same,AC50,[7],20 µM (active)
same,outcome,[8],inactive
CCCCCCCCCCCCCCCC[N+](C)(C)CC,AC50,[3],6.46 µM (active)
same,AC50,[4],0.0956 µM (active)
same,AC50,[5],1.81 µM (active)
same,AC50,[6],1.63 µM (active)
same,AC50,[7],12 µM (active)
same,AC50,[8],1.71 µM (active)
c1ccc2c(c1)ccc1ncccc12,outcome,[3],inactive
same,outcome,[4],inactive
same,outcome,[5],inactive
same,outcome,[6],inactive
same,outcome,[7],inactive
same,outcome,[8],inactive
S=C(NC1CCCCC1)NC1CCCCC1,outcome,[3],inactive
same,AC50,[4],20 µM (active)
same,AC50,[5],31.2 µM (active)
same,outcome,[6],inactive
same,outcome,[7],inactive
same,outcome,[8],inactive
